# Source: PubChem BioAssay
# Biological target: E3 ubiquitin-protein ligase XIAP (Homo sapiens) (UniProt P98170)
# Assay: small molecules binding XIAP protein – biophysical, small-molecule microarray, fluorescence 635 nm, primary screen (AID 1181);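 further: score merges 667 nm emission and signal to noise over triplicate slides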
# Details: higher = more signal
# E3 ubiquitin-protein ligase XIAP (Homo sapiens), sequence (P98170 whole entry, looked up): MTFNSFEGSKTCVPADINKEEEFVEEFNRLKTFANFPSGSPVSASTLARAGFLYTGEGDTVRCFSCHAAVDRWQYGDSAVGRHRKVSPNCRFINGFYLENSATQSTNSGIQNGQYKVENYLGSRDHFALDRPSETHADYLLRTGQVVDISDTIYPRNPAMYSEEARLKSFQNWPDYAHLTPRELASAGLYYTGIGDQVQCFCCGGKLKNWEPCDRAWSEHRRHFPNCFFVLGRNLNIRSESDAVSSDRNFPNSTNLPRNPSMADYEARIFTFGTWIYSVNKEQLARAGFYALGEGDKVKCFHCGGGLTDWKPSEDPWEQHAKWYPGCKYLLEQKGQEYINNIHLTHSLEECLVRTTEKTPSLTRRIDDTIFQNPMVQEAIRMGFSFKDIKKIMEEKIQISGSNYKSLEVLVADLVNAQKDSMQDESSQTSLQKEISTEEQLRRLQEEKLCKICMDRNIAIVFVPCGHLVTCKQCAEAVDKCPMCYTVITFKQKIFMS
row,SMILES,composite z-score
1,CC(C)c1ccc(NN2C(C(O)c3ccc4c(c3)OCO4)C=CC3C(=O)N(c4ccccc4)C(=O)C32)cc1 (stereo not drawn),0.0641
2,CN1C(=O)[C@@]2(CCC(=O)OC(C)(C)C)N=C(c3ccc(OCCCO)cc3)O[C@H]2c2ccccc21,0.169
3,COC(=O)[C@@]1(Cc2ccc(F)cc2)[C@@H]2C(=CC(=O)[C@H]2CC(=O)C(=O)N(C)C)CN1C(=O)c1ccccc1,-0.174
4,O=C(CS)NCCCCCNC(=O)[C@H]1C[C@H]2C(=O)N3CCC[C@H]3C(=O)N2[C@H]1c1cccc(OCCO)c1,0.0785
5,C=CCOC(=O)[C@H]1[C@@H]2C(=O)O[C@@H](c3ccccc3)[C@@H](c3ccccc3)N2[C@@H](c2ccc(OCCOC(=O)[C@H]3C[C@H]4C(=O)N[C@@H](Cc5ccccc5)C(=O)N4[C@H]3c3ccc(O)cc3)cc2)[C@]12C(=O)Nc1ccccc12,0.0015
6,COc1ccc([Si](C)(C)[C@@H]2[C@@H](CCO)O[C@]3(C(=O)N(Cc4ccc(NC(C)=O)cc4)c4ccccc43)[C@H]2C)cc1,0.0291
7,CCCCCN1CC=CC23O[C@@H]4C=CCOC(=O)[C@@H]4[C@H]2C(=O)N(CCCCCCO)[C@@H]3C1=O (stereo partly drawn),0.114
8,COC(=O)C1(C)C=C2C(=C(c3ccccc3)C(=O)C2C)CN1 (stereo not drawn),0.359
9,CC(C)N1CC=CC23O[C@@H]4C=CCCOC(=O)C4[C@H]2C(=O)N(CCCCCCO)[C@@H]3C1=O (stereo partly drawn),0.694
10,COc1ccc([Si](C)(C)[C@H]2[C@H](CCO)O[C@@]3(C(=O)N(Cc4cccc(NC(=O)[C@H](C)O)c4)c4ccccc43)[C@@H]2C)cc1,0.131
11,COc1ccc(CCNC(=O)[C@@H]2c3ccccc3C(=O)N(c3ccc(C)cn3)[C@H]2c2ccc(CO)cc2)cc1,-0.267
12,C=CCNC(=O)[C@H]1[C@@H]2C(=O)O[C@@H](c3ccccc3)[C@@H](c3ccccc3)N2[C@@H](c2ccc(O)cc2)[C@]12C(=O)N(C(=O)OCCOC)c1ccc(C#CC3=CCCCC3)cc12,0.22
13,[N-]=[N+]=NCc1ccccc1[C@@H]1OC(c2ccc(OCCCO)cc2)=N[C@]1(Cc1ccccc1)C(=O)N1CCOCC1,0.113
14,CC(C)C[C@@H]1NC(=O)[C@H]2C[C@@H](C(=O)NCCCCCCN(C)C)[C@@H](c3cccc(OCCO)c3)N2C1=O,0.0753
15,C=C(/C(=C/C[C@@H](OC(=O)c1ccncc1)c1ccc(OCCO)cc1)c1cnc2ccccc2c1)C(C)C,-0.0373
16,CS(=O)(=O)CCOC(=O)C1=CC(CCCO)=CC(c2cccs2)N(Cc2cccc(OC(F)(F)F)c2)C=C1C(=O)OCCS(C)(=O)=O (stereo not drawn),-0.268
17,COCCCNC(=O)[C@]1(CCC(=O)OC(C)(C)C)N=C(c2ccc(OCCCO)cc2)O[C@@H]1c1ccccc1N=[N+]=[N-],0.121
18,Cc1ccc(C2CC=C(C(=O)O)CN2S(=O)(=O)c2ccc(C)cc2)cc1 (stereo not drawn),-0.102
19,O=C1O[C@@H](c2ccccc2)[C@@H](c2ccccc2)N2[C@@H](c3ccc(OCCO)cc3)[C@]3(C(=O)Nc4ccccc43)[C@@H](C(=O)N3CCN(c4ncccn4)CC3)[C@H]12,-0.227
20,COCCOC(=O)N1C(=O)[C@@]2(c3cc(C#CCNC(N)=O)ccc31)[C@H](c1ccccc1OCCO)N1[C@H](c3ccccc3)[C@H](c3ccccc3)OC(=O)[C@H]1[C@@H]2C(=O)N1CCN(c2ncccn2)CC1,-0.152
21,COCCOC(=O)N1C(=O)[C@@]2(c3cc(C#Cc4ccc(OC)cc4)ccc31)[C@H](C(=O)N1CCN(c3ncccn3)CC1)[C@H]1C(=O)O[C@H](c3ccccc3)[C@H](c3ccccc3)N1[C@@H]2c1ccc(OCCO)cc1,-0.337
22,CN(C)CCCNC(=O)[C@@H]1c2ccccc2C(=O)N(Cc2cc(F)cc(C(F)(F)F)c2)[C@H]1c1ccc(CO)cc1,-0.0172
23,CCCNC(=O)[C@@H]1c2ccccc2C(=O)N(c2ccc(C)cn2)[C@H]1c1ccc(CO)cc1,-0.165
24,CN1C(=O)C2C=CC(C(O)c3ccc(I)cc3)N(NC(=O)OC(C)(C)C)C2C1=O (stereo not drawn),0.308
25,COC(=O)c1c(CC[C@@H](CO)NC(=O)N[C@H](Cc2ccccc2)Cn2cc(-c3ccccc3N)nn2)oc(C(C)=O)c1C(=O)OC,-0.127
26,CCCC=C(CCC)[C@@H](NC(=O)c1ccc(-c2ccccc2)cc1)c1ccc(C(=O)OC)cc1,0.0512
27,COCC(=C=CC[C@@H](O)c1ccccc1OCCO)CCO,0.326
28,CC1CC/C=C\[C@H]2OC34C=CCN(C(C)C)C(=O)[C@H]3N(CCCO)C(=O)[C@@H]4C2C(=O)O1 (stereo partly drawn),0.0131
